p53ts 32C tox: cytotoxicity in p53ts cells at permissive temperature; Potency, µM (series often up to 46.1 µM), for the others: at the top dose activity change, negative = cytotoxicity, actives largely listed as cytotoxic; H1299-p53A138V at 32C, ATP luminescence viability, 24 h; hit rate 0.93% among 130,000; AID 924;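 also: 0% = DMSO and -100% = full killing by reference compound; nearly all actives have a fitted effect of over 55% in size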
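ATP-content luminescence (ATPlite) read-out after 24 h compound exposure at 32C in H1299-p53A138V cells (600/well). Tested up to 46 uM. Normalized to DMSO (0%) and 100 uM tamoxifen (100% killing); Hill-fit AC50.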
p53ts 39C tox: kills p53ts cells at the nonpermissive temperature | H1299-p53A138V viability at 39C, ATP luminescence, 24 h | Potency, µM (top dose mostly 46.1 µM), without a hit: at the top dose activity change, negative = cell killing, most hits filed as cytotoxic | hit rate 1.5% among 130,000 | AID 902; also: % is scaled to controls: 0 for no effect and ±100 for the full control effect; nearly all actives have a fitted effect of over 55% in size
Peg3 imprint: genomic imprint erasure induction. mouse ES Peg3-LacZ reporter, beta-gal luminescence, 40 h. Potency, µM (series often up to 60.7 µM), without a hit: at the highest dose activity change, positive = activation, most hits filed as activators. hit rate 0.02% among 110,000. AID 1948
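Each well holds 300 Peg3LacZ-Neo (maternal) female ES cells incubated 40 h at 37C, 5% CO2. LacZ is measured by BetaGlo luminescence, with AC50 and maximum efficacy derived from dose-response curves.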
IkB sig inh: inhibitors of IkB signaling in ABC-DLBCL cells | ABC-DLBCL IkBa-CBG/CBR dual luciferase ratio, 4 h; response scale: scaled: untreated 0%, proteasome inhibitor 100% | hit rate 0.04% among 110,000 | Potency, µM (doses to about 57.1 µM), without a hit: at the highest dose IkBa stabilization activation | AID 445; active = well fitted curve in the direction sought with a large enough effect in the signal ratio, not every such curve was filed as active; inconclusive = small, poorly fitted or top-dose-only effect, or a change in a side signal; the % refers to the signal ratio;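 also: the direction sought is a rising ratio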
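Luminescence ratio of IκBα-fused green versus native red beetle luciferase in OCI-Ly3 cells, 4 h post-doxycycline with compound; red signal alone, scaled from basal (0%) to zero light (-100%), flagged nonspecific or cytotoxic effects.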
An asterisk follows results filed as active; ? = inconclusive; · = not tested or not shown; ! = a repeat was not active; [ ] = remark or other dose. Only some compounds are listed: those with a hit (about 1.8% of all), similar ones and a draw of the others. Unless noted, calls follow the shape of the dose curve; as a rule, active = well fitted curve in the direction sought with a large enough effect; inconclusive = small, poorly fitted or top-dose-only effect, or another doubt; inactive = no such curve, though single readings can be large; an effect the other way counts as inactive or inconclusive. Potency is read from the fitted curve at half-maximal effect.

SMILES	p53ts 32C tox	p53ts 39C tox	Peg3 imprint	IkB sig inh
C[C@@H](Cc1cccc(C(F)(F)F)c1)NCCCc1ccccc1	-5%	25µM*	-23%	?
Cc1oc(-c2cccc(Cl)c2)nc1CN1CCC(C(=O)NCCCN2CCN(c3cccc(Cl)c3)CC2)CC1	-17%	10µM*	-9%[10.9 µM]	?
Cc1nc2cc(C(F)(F)F)ccc2n1C1CCN(Cc2nnnn2Cc2ccc3c(c2)OCO3)CC1	-22%	20µM*	-19%	?
Cc1oc2ccc(O)c(CN3CCCCCC3)c2c1C(=O)Nc1cccc(Cl)c1C	-11%	16µM*	-14%[10.9 µM]	?
CC(=O)N1C[C@@H]2C[C@H](C1)c1cccc(=O)n1C2	·	·	·	2%[11.4 µM]
CC(C)[C@@]1(NC(=O)[C@@H]2C[C@H]3c4cccc5[nH]cc(c45)C[C@@H]3N(C)C2)O[C@@]2(O)[C@H]3CCCN3C(=O)[C@H](Cc3ccccc3)N2C1=O	?	32µM*!	-4%	?
Cc1nc2c(=O)n(C)c(=O)nc-2n(C)n1	1.1µM*	2µM*	·	·
CCCN1CC[C@@H]2c3cc(O)ccc3CC[C@H]21	-3%	4%	·	-3%
O=C1OC(=O)[C@@H]2[C@@H]1[C@@H]1CC[C@H]2O1	35%	12%	·	?
CC(=O)Oc1c2c(c(CC=C(C)C)c3c1C(=O)C1=CC4CC5C(C)(C)OC(C/C=C(\C)C(=O)O)(C4=O)[C@]15O3)OC(C)(CCC=C(C)C)C=C2 (some centres undefined)	4µM*	4µM*	-43%	·
CN(C(=O)Cc1ccc(Cl)c(Cl)c1)[C@H](CN1CCCC1)c1cccc(N=C=S)c1	32µM*	32µM*	-30%	?
O=C(NCCc1ccc(Cl)cc1)c1ccc(Nc2nc3ccccc3n3nnnc23)cc1	?	7.9µM*	-5%[10.9 µM]	?
CCCN1CCc2cccc3c2[C@@H]1Cc1ccc(O)c(O)c1-3	-24%	?	·	14%
O=c1[nH]c2ccccc2n1C1CCN(CCCC(c2ccc(F)cc2)c2ccc(F)cc2)CC1	25µM*!	16µM*	-28%	1%
[Cl-].[Cl-].[Hg+2]	·	25µM*	-85%	?
CCN1C[C@@]2(COC(=O)c3ccccc3N3C(=O)C[C@H](C)C3=O)CC[C@H](OC)[C@@]34[C@@H]5CC6[C@@H](OC)C[C@@](O)([C@H]5[C@H]6OC)C(O)([C@@H]13)[C@@H](OC)[C@H]24	·	·	·	0%[11.4 µM]
